“And” between values parts separate entries of the source, which are not always exact repeats. Equal entries are not always repeated. The source made the active and inactive calls. The calls were made as follows: active = hit-call score of the fitted dose curve at least 0.9, where 1 is the maximum; inactive = score below 0.9.
These compounds were tested on Alpha-fetoprotein (AFP) gene, AFP (gene 174) (assay: LTEA_HepaRG_AFP: Life Technologies and Expression Analysis (LTEA) Assay for Alpha-fetoprotein (AFP) gene using HepaRG (AID 2283472;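 as to AC50: AFP transcript by TaqMan qRT-PCR normalized to ACTB GAPDH and POLR2A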)). Conditions: mRNA level, 48 h; actives raise or lower the signal.
Method in brief: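 Chemicals were tested on differentiated HepaRG cells for 48 hours at eight concentrations up to 100 uM, with 0.5% DMSO as vehicle. AFP expression was then quantified by qRT-PCR and analyzed for gain or loss relative to DMSO.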

Question: For `CCNc1nc(N)nc(Cl)n1`, which outcome is on record?
Answer: Its outcome is “inactive”.

Question: `CC(C)(C)[C@@H](O)[C@@H](Cc1ccc(Cl)cc1)n1cncn1` was tested. Which outcome did it give?
Answer: The outcome was “inactive”.

Question: With `C=CCOC(Cn1ccnc1)c1ccc(Cl)cc1Cl` (centres undefined) as the compound, how does the AC50 read?
Answer: The AC50 was 25.9 µM (active).

Question: `N[C@@H](Cc1cc(I)c(Oc2ccc(O)c(I)c2)c(I)c1)C(=O)O` was tested. Which AC50 did it give?
Answer: The AC50 was 40 µM (active).

Question: For `CCOC(=O)NCCOc1ccc(Oc2ccccc2)cc1`, which AC50 is on record?
Answer: The AC50 was 83.5 µM (active).

Question: For `COC(=O)c1ccccc1C(=O)O`, which outcome is on record?
Answer: Its outcome is “inactive”.

Question: Which outcome does the source give for `O=C(c1ccccc1)C1CCCCC1` here?
Answer: Its outcome is “inactive”.

Question: For `CCCCCCC(C)OC(=O)COc1nc(F)c(Cl)c(N)c1Cl` (centres undefined), which outcome is on record?
Answer: Its outcome is “inactive”.

Question: `CCOC(=O)C(C)Oc1ccc(Oc2nc3ccc(Cl)cc3o2)cc1` (centres undefined) was tested. Which outcome did it give?
Answer: The outcome was “inactive”.

Question: Which AC50 does the source give for `O=C(O)C1(C(=O)Nc2ccc(Cl)cc2Cl)CC1` here?
Answer: The AC50 was 65.6 µM (active).

Question: How did the outcome turn out when `CC(C)(c1ccc(O)cc1)c1ccc(O)cc1` was run?
Answer: Its outcome is “inactive”.

Question: With `CC(=O)S[C@@H]1CC2=CC(=O)CC[C@]2(C)[C@H]2CC[C@@]3(C)[C@@H](CC[C@@]34CCC(=O)O4)[C@H]12` as the compound, how does the AC50 read?
Answer: Its AC50 is 43.4 µM (active).

Question: How did the outcome turn out when `OB(O)O` was run?
Answer: Its outcome is “inactive”.

Question: For `S=C(S)NCCNC(=S)S.[Mn+2].[S-]C([S-])=NCCN=C([S-])[S-].[Zn+2]`, which AC50 is on record?
Answer: Its AC50 is 1.28 µM (active) and 1.55 µM (active).

Question: How did the AC50 turn out when `Cc1nn(C)c(Oc2ccccc2)c1C=NOCc1ccc(C(=O)OC(C)(C)C)cc1` was run?
Answer: Its AC50 is 4 µM (active).

Question: `Oc1ccc(C(c2ccc(O)cc2)C(Cl)(Cl)Cl)cc1` was tested. Which outcome did it give?
Answer: The outcome was “inactive”.

Question: For `O=C(O)c1ccccc1`, which outcome is on record?
Answer: The outcome was “inactive”.

Question: With `COC(=O)c1ccc(I)cc1S(=O)(=O)NC(=O)Nc1nc(C)nc(OC)n1` as the compound, how does the outcome read?
Answer: The outcome was “inactive”.

Question: For `CCCOC(=O)c1ccc(C(=O)OCCC)nc1`, which outcome is on record?
Answer: The outcome was “inactive”.
